# Test results published in PubChem BioAssay (NCI).
# The panel holds about 79,000 compounds, 15% with a hit somewhere; the sample as a whole holds those more often. Unmarked numbers belong to inactive results. Active and inactive are the calls of the source. No stated cut-off is given here; in the data, active means growth inhibition above about 70%; inactive means the rest.
# Assay: NCI Yeast Anticancer Drug Screen. Data for the cln2 rad14 strain (AID 165);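 further: 0% = growth equal to vehicle treated cultures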
# Details: S. cerevisiae cln2 rad14 strain, at 5.0 µM (retest, dose inferred, filed as 0.5), stronger effect = higher value
# Summary of the method: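 Strain: cln2 rad14 yeast, altered in cell cycle control and DNA damage repair. Read-out: growth inhibition vs vehicle.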
row,Compound,growth inhibition
1,O=C(O)/C=C/c1ccc2c(c1)CCCC2,-28%
2,CC(NNC(=S)N1CCCC1)c1ccc2ccccc2n1 (stereo not given),4%
3,c1cc(CCSSCCc2ccncc2)ccn1,4%
4,CCOC(=O)C(N=Nc1ccc(Br)c(C)c1)C(C)=O (stereo not given),11%
5,N#CC(C(=O)CCCC(=O)Nc1cccc([N+](=O)[O-])c1)c1cccc2ccccc12 (stereo not given),4%
6,Cc1ccc(S(=O)(=O)NNC(=O)c2sc(-c3nc(C)c(C(=O)NNS(=O)(=O)c4ccc(C)cc4)s3)nc2C)cc1,8%
7,Nc1nc(Cl)cc(Nc2ccc(Cl)c(Cl)c2)n1,16%
8,CN(C)C=Nc1c2ccccc2nc2ccccc12,37%
9,Cc1cc(N=[N+]=[N-])c2cc(C3CCCCC3)ccc2n1,8%
10,CCN(CC)C(=O)CCCCC(=O)OC(C)C,-7%
11,CC12CCC(C(Br)(Br)C1=O)C2(C)C (stereo not given),22%
12,CCCCCCCCN(CCCCCCCC)C(=O)C(C)O (stereo not given),9%
13,O=C1C=CC(=O)C1=Cc1ccc(Cl)c(Cl)c1,100% (active)
14,COc1ccc([N+](=O)[O-])cc1NC(=O)Nc1ccc(C(=O)OCC(C)C)cc1,-10%
15,CCOC(=O)n1c2ccccc2c(=O)n1CCO,-32%
16,CC(=O)OC12CCC3C4CC=C5CC(O)CCC5(C)C4C(=O)C3C1(C)N1CC(C)CC(O)C1C2C (stereo not given),18%
17,Cc1cccnc1NC(=S)Nc1ccccc1Cl,-12%
18,CS(=O)(=O)OCCN(CCOS(C)(=O)=O)c1ccc(C=Nc2ccc(-c3cnc(-c4ccc(Cl)cc4)s3)cc2)c(Cl)c1,-6%
19,CC1(Cc2ccccc2)CCCC(C=O)C1=O.[Cu+2] (stereo not given),0%
20,C[N+]1(c2ccccc2)C=C(c2ccccc2)SC1=S (stereo not given),1%
21,CC12CCC3c4cc(O)ccc4CCC3C1CCC2O (stereo not given),-6%

# Same assay, conditions: S. cerevisiae cln2 rad14 strain, at 50.0 µM (retest, dose inferred, filed as 5.0), stronger effect = higher value
row,Compound,growth inhibition
1,OCCSCc1cc(Cl)cc(Cl)c1O,44%
2,CC(=O)Nc1ccccc1C(O)(c1ccccc1)c1ccccc1,-2%
3,Cc1cc(N=Nc2ccccc2C)c(N)cc1N,40%
4,O=C(Nc1ccc(Cl)cc1)Nc1nnc(/C=C/c2ccc(Cl)c(Cl)c2)o1,-4%
5,CCCCCCCCCCCC(=O)OCCOC(=O)CCCCCCCCCCC,-5%
6,CCN(C(C)=O)c1ccc2c(c1)Cc1ccccc1-2,96% (active)
7,O=[N+]([O-])c1cccn2nc(C3OC(CO)C(O)C3O)nc12 (stereo not given),-4%
8,Oc1cc(CNCc2ccccc2)c(O)c(CNCc2ccccc2)c1,-13%
9,N#CSC#Cc1ccc(C#CSC#N)cc1,97% (active)
10,O=C(O)/C=C/C(=O)NNc1nc2ccccc2s1,1%
11,COc1ccc2c(c1)[n+]([O-])c(-c1ccc(C)cc1)c(N)[n+]2[O-],96% (active)
12,C=CCc1cc([N+](=O)[O-])ccc1O,85% (active)
13,CC(C)C1=CC23CCC4C(C)(C(=O)O)CCCC4(C)C2CC1c1c(O)ccc(O)c13 (stereo not given),98% (active)
14,NC(=O)C(CCc1cccc2ccccc12)c1ccccc1 (stereo not given),-3%
15,CC(CO)CCC(=O)C(C)C1C(=O)CC2CC3CC(O)CCC3(C)CC21C (stereo not given),88% (active)
16,Oc1c(Cl)cc(Cl)cc1/C=C1\C=Nc2ccccc21,20%
17,CCCC(C(=O)OCCN1CCCC1(C)C)C1CCCC1 (stereo not given),58%
18,OCCN1CCN(CCCN2c3cc(Cl)ccc3Sc3ccsc32)CC1,97% (active)
19,O=C(O)/C=C/c1ccc2c(c1)CCCC2,70% (active)
20,CC(NNC(=S)N1CCCC1)c1ccc2ccccc2n1 (stereo not given),95% (active)

row,Compound,growth inhibition
1,c1cc(CCSSCCc2ccncc2)ccn1,42%
2,CCOC(=O)C(N=Nc1ccc(Br)c(C)c1)C(C)=O (stereo not given),50%
3,N#CC(C(=O)CCCC(=O)Nc1cccc([N+](=O)[O-])c1)c1cccc2ccccc12 (stereo not given),11%
4,Cc1ccc(S(=O)(=O)NNC(=O)c2sc(-c3nc(C)c(C(=O)NNS(=O)(=O)c4ccc(C)cc4)s3)nc2C)cc1,98% (active)
5,Nc1nc(Cl)cc(Nc2ccc(Cl)c(Cl)c2)n1,58%
6,CN(C)C=Nc1c2ccccc2nc2ccccc12,60%
7,Cc1cc(N=[N+]=[N-])c2cc(C3CCCCC3)ccc2n1,69%
8,CCN(CC)C(=O)CCCCC(=O)OC(C)C,-1%
9,CC12CCC(C(Br)(Br)C1=O)C2(C)C (stereo not given),41%
10,CCCCCCCCN(CCCCCCCC)C(=O)C(C)O (stereo not given),97% (active)
11,O=C1C=CC(=O)C1=Cc1ccc(Cl)c(Cl)c1,99% (active)
12,COc1ccc([N+](=O)[O-])cc1NC(=O)Nc1ccc(C(=O)OCC(C)C)cc1,56%
13,CCOC(=O)n1c2ccccc2c(=O)n1CCO,-18%
14,CC(=O)OC12CCC3C4CC=C5CC(O)CCC5(C)C4C(=O)C3C1(C)N1CC(C)CC(O)C1C2C (stereo not given),62%
15,Cc1cccnc1NC(=S)Nc1ccccc1Cl,99% (active)
16,CS(=O)(=O)OCCN(CCOS(C)(=O)=O)c1ccc(C=Nc2ccc(-c3cnc(-c4ccc(Cl)cc4)s3)cc2)c(Cl)c1,90% (active)
17,CC1(Cc2ccccc2)CCCC(C=O)C1=O.[Cu+2] (stereo not given),92% (active)
18,C[N+]1(c2ccccc2)C=C(c2ccccc2)SC1=S (stereo not given),10%
19,CC12CCC3c4cc(O)ccc4CCC3C1CCC2O (stereo not given),41%
